# Measured values published in PubChem BioAssay (NCI).
# About 83,000 compounds went through this panel and 20% of them were active in at least one assay; those are over-represented in the sample as a whole.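 The endpoint reported here, percent growth, reads 100 for growth as untreated, 0 for no net growth and -100 for all cells dead.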 A number with no mark means an inactive call. The source made the active and inactive calls. How the source made its calls: active means growth percent below 10; inactive means the rest.
# Assays:
# Assay in all cases: NCI-60 one-dose screen, 48 h (100 = growth as untreated, 0 = no growth, -100 = all killed)
# Settings in all cases: 10 µM unless noted
# [1] = system: T-47D breast
# [2] = system: BT-549 breast
# [3] = system: MDA-MB-435 melanoma
# [4] = system: SW-620 colon
# [5] = system: MCF7 breast
# [6] = system: HCT-116 colon
# [7] = system: HCC-2998 colon
# [8] = system: KM12 colon
Structure (SMILES),growth [1],growth [2],growth [3],growth [4],growth [5],growth [6],growth [7],growth [8]
Clc1ccc(C2=NN(c3ccc(Cl)cc3)C(c3cccc(Nc4ccnc5cc(Cl)ccc45)c3)C2)cc1 (centres undefined),79.8%,68.4%,99.2%,90%,81.9%,55%,94%,85.2%
O=C(CNC(=O)c1cccc2ccccc12)Nc1ccccc1Oc1cccc(O)c1,42.3% [5 µM],18.7% [5 µM],-48% [5 µM] (active),20.3% [5 µM],20.5% [5 µM],8.18% [5 µM] (active),58.3% [5 µM],22.8% [5 µM]
O=C(O)c1ccc(CNS(=O)(=O)c2ccc3ccccc3c2)cc1,100%,104%,110%,99.8%,107%,109%,271%,101%
NC(=O)c1cc(Br)cc(Br)c1NS(=O)(=O)c1ccccc1,99.2%,103%,111%,101%,99%,100%,106%,106%
O=C1c2cc3c(cc2-c2c1c1ccc(Cl)cc1c(=O)n2CCCNCCO)OCO3,-67.1% (active),-63.7% (active),-85% (active),-73.2% (active),-73.1% (active),-74.2% (active),-89% (active),-78.4% (active)
COC(=O)CC1=C(c2ccc([N+](=O)[O-])cc2)CCC1=O,101%,110%,105%,101%,104%,112%,109%,107%
CCCCCCCCCCCCC1CCCC(C)C1 (centres undefined),96.4%,102%,104%,101%,93.6%,94.9%,97.7%,91.3%
COc1c(O)cc2c(c1CC=C(C)C)OC(=O)c1c(cc(O)c(CC=C(C)C)c1O)O2,49.3%,78.2%,60.3%,27.3%,10.6%,26.8%,24.5%,7.76% (active)
Cc1sc2nc(NCc3ccccc3)[nH]c(=O)c2c1C,31.6%,53.9%,-31% (active),26%,31%,24.5%,87.7%,36.2%
COc1cc2c(cc1OC)C(=O)/C(=C/c1cccc(OCC(=O)c3ccccc3)c1)C2,55.2%,49.4%,110%,74.6%,60.7%,64.6%,111%,170%
CC1c2ccccc2-c2ccccc2N1C (centres undefined),85.7%,103%,119%,108%,99.4%,96%,105%,104%
c1ccc2nc(Cn3c[n+](Cc4ccc5ccccc5n4)c4ccccc43)ccc2c1,10.6%,8.39% (active),9.62% (active),45.3%,22.9%,18.1%,32.9%,21.9%
Cc1cccc2nnc(-c3ccccc3)n12,115%,98.9%,112%,112%,97%,104%,102%,108%
CC(C)=CCNc1ncnc2c1ncn2C1OC(COP(=O)(O)O)C(O)C1O (centres undefined),3.18% (active),2.41% (active),56.7%,37.6%,16.5%,19.2%,–,69.6%
COc1ccc2c(c1)CC[C@@H]1[C@@H]2CC[C@]2(C)[C@@H](O)C(=O)C[C@@H]12,106%,103%,102%,105%,129%,99.7%,–,110%
Cc1ncc(C(=O)Nc2ccc(CN3CCN(C)CC3)c(C(F)(F)F)c2)cc1C#Cc1cncc2ncccc12,83.7%,85.4%,36.9%,59.6%,71.9%,42.2%,–,13.6%
CCN(CC)c1ccc(N=C2C=CC(=O)C=C2NC(C)=O)cc1,82.5%,109%,124%,89%,82.6%,97.9%,–,98.6%
Clc1ccc2c(c1)C(Br)c1cc(Cl)cc(Cl)c1-2 (centres undefined),73%,87.3%,85.7%,60.4%,69%,65.4%,–,98.3%
CN1CCN(CCCCCN=c2cc3c(=O)n(CCCCCN4CCN(C)CC4)c(=O)c4c(NCCCCCN5CCN(C)CC5)cc5c(O)n(CCCCCN6CCN(C)CC6)c(=O)c2c5c4-3)CC1,16.5%,11.4%,-41.5% (active),21.9%,-6.01% (active),2.16% (active),–,2.69% (active)
C[C@@H]1C[C@@H]([C@@H](CC2CC(=O)NC(=O)C2)OC(=O)CC(=O)c2ccccc2)C(=O)[C@@H](C)C1,-2.63% (active),14.6%,11.6%,15.1%,14.7%,5.68% (active),–,12%
COc1ccc2c(c1)sc1nc(-c3ccc(Br)cc3)cn12,85%,120%,103%,101%,80.4%,92.4%,–,102%
Cc1cc(Cl)ccc1Nc1nc(C(F)(F)F)ccc1C(=O)N/N=C/c1ccc(Cl)cc1,-0.161% (active),-7.4% (active),37.1%,9.53% (active),2.27% (active),-38.8% (active),–,6.03% (active)
COc1cc(NC(=O)NCc2ccco2)ccc1-c1ccc(NC(=O)NCc2ccco2)cc1OC,40.9%,81.7%,76.5%,72.6%,44.7%,35.2%,–,47.8%
CCOC(=O)/C(=C/CC/C(C)=C/CC/C(C)=C/CCc1ccoc1)CC(=O)N1CCCCC1,27.7%,88%,34.1%,64.6%,32%,44.9%,–,49%
Cc1ccc2nc(SCC(=O)Nc3ccc(-c4nc5ccccc5s4)c(Cl)c3)[nH]c2c1,99.2%,103%,111%,111%,90.6%,101%,–,115%
Nc1ccc2c(c1Br)Cc1ccccc1-2,87.8%,89%,110%,98.1%,51%,98.2%,–,103%
Cc1ccc(C(=O)Cc2ccccc2)c(O)c1,95.8%,105%,115%,105%,99.9%,108%,–,110%
O=C1C=CC(=O)N1c1ccccc1N1C(=O)C=CC1=O,102%,104%,122%,57.9%,97.1%,105%,–,117%
